Measured values from PubChem BioAssay (NCI).
Compounds without any hit were thinned out: in the full panel of roughly 83,000, 20% have a hit.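 In brief: 96-well plates, 48 h treatment, single concentration, percent growth endpoint.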 A number with no mark means an inactive call. The source made the active and inactive calls.

Tested on: PC-3 prostate
Assay: NCI-60 one-dose screen, 48 h (100 = growth as untreated, 0 = no growth, -100 = all killed)
Conditions: 10 µM unless noted
Protocol: Growth inhibition of the PC-3 human tumor cell line is measured as a screen for anti-cancer activity. Cells are grown in 96 well plates and exposed to the test compound for 48 hours. Compounds are tested at a single concentration, which is 10^-5 M for most compounds. The reported endpoint is percent growth (GI% or GIPRCNT), where numbers from 0 - 100% represent growth inhibition, and numbers from -100% - 0 represent cell death. For example, a value of 40 represents 60% growth inhibition. A value of 0 means no net growth occurred over the course of the experiment. A value of -40 indicates 40% of cells at the beginning of the experiment died by the end of the experiment. A value of -100 means all cells are dead at the end of the experiment.
NCI-60 Human Tumor Cell Lines Screen was performed using the standard one-dose NCI protocol, which is described in more detail at https://dtp.cancer.gov/discovery_development/nci-60/default.htm.
Compounds with GIPRCNT values below 10 were considered active. Activity score was based on GIPRCNT using the following formula: […]
Score is 0 for GIPRCNT values of 100 or above, 50 for GIPRCNT values of 0, and 100 for GIPRCNT values of -100.

Compound	growth
COC(=O)c1c2c(c(C)[n+]([O-])c1C)C(=O)C(NCc1ccc(Cl)cc1)=CC2=O	33.5%
COC(=O)/C(CCC=C(C)C)=C1\[C@@H](OC(C)=O)C[C@@]2(C)[C@H]1C[C@@H](O)[C@H]1[C@@]3(C)CC[C@H](NCCN)[C@@H](C)[C@@H]3CC[C@@]12C	59.6%
Clc1ccc(Sc2cnc(-c3ccccc3)o2)cc1	104%
COC(=O)c1c2c(c(C)[n+]([O-])c1C)C(=O)C=C(NCc1ccc(Br)cc1)C2=O	-11.1% (active)
COC(=O)[C@]1(C)CCC[C@]2(C)[C@H]3C[C@H]4C(C(C)C)=C[C@]3(CC[C@H]21)[C@H]1[C@@H]4[C@@H](OCCC#N)CC[C@@H]1OCCC#N	2.36% (active)
COc1ccc(-c2nn(-c3ccccc3)cc2/C=C2/SC(=S)N(C)C2=O)cc1	84.9%
Oc1c(Cl)cc(Cl)c2ccc(Cn3cc(-c4cc(F)cc(F)c4)nn3)nc12	84.8%
CCOC(=O)CSc1ncnc2c1c(-c1ccccc1)c(-c1ccccc1)n2-c1ccc(C)cc1	51.9%
COc1cc(-c2nc3cc(Cl)c(Cl)cc3[nH]2)ccc1OCC(=O)N=Nc1c(O)[nH]c2ccc([N+](=O)[O-])cc12	56.5%
CN(Cc1ccc(C(F)(F)F)cc1)CC(O)C(=O)Nc1ccc(Cl)cc1 (stereo not given)	22%
O=C1Nc2ccc(Br)cc2/C1=N/c1n[nH]c(=S)s1	95%
COc1ccccc1NC(=O)Cn1cc(CN2CCN(c3ccnc4cc(Cl)ccc34)CC2)nn1	71.8%
CCOC(=O)/C=C1\S/C(=N\Nc2cc(=O)[nH]c3ccc(Cl)cc23)N(c2ccccc2)C1=O	85.4%
CC(=O)Cc1nsc(NC(=O)c2cc(-c3cc(Cl)cc(Cl)c3)oc2C)n1	93.7%
Oc1c(Cl)cc(Cl)c2ccc(Cn3cc(-c4ccc(C(F)(F)F)cc4)nn3)nc12	74.6%
CCCCC(=O)c1ccco1	85.8%
O=C(Cn1c(=O)sc2ccccc21)NNS(=O)(=O)c1ccccc1[N+](=O)[O-]	96.2%
CCN(CC)CCOc1ccc(-c2c(-c3ccccc3)c(=O)oc3ccccc23)cc1	64.9%
C=CC(=O)NCc1ccc(Nc2nccc(-c3ccc(N4CCCC4)c(C#N)c3)n2)cc1	32.4%
CCOP(=O)(OCC)c1nc(-c2ccccc2)oc1NCc1cccnc1	101%

Compound	growth
O=C(Nc1cccnc1Nc1ccc(F)cc1)c1cn(Cc2cccc(Oc3ccccc3)c2)nn1	61.6%
CN1C(=O)N(C)C2Nn3c(s/c(=C\c4ccc(C(F)(F)F)cc4)c3=O)=NC21 (stereo not given)	104%
Cc1nc2sc(C(=O)Nc3ccccc3)c(N)c2cc1C(=O)c1ccccc1	33.4%
O=C1c2ccc3c4ccc5c6c(ccc(c7ccc(c2c37)C(=O)N1CCC[P+](c1ccccc1)(c1ccccc1)c1ccccc1)c64)C(=O)N(CCC[P+](c1ccccc1)(c1ccccc1)c1ccccc1)C5=O	56.1%
CNc1nc(S(=O)c2ccc(C#N)cc2)nc2ccccc12 (stereo not given)	89.2%
Cc1cc(Cl)ccc1NC(=O)c1cc2ccccc2cc1O	0.952% (active)
O=c1c2cc(-c3ccccc3)sc2nc2sc(-c3ccccc3)nn12	95.1%
N#Cc1nc(-c2ccccc2)oc1S(=O)(=O)N1CCOCC1	100%
Cc1cccnc1NC(=S)Nc1ncccc1C	99.9%
CS(=O)(=O)Nc1cc(-c2ccc3ncnc(Nc4ccc5c(cnn5Cc5ccccn5)c4)c3c2)cnc1Cl	72.8%
Clc1ccc(Nc2nnc(COc3ccccc3)c3ccccc23)cc1	-0.2% (active)
C1=C(N2CCCC2)CCC1	77.8%
C=CCc1c(O)c(C(=O)/C=C/c2ccc(Cl)cc2)c(OC)c2ccoc12	30.9%
CC(=O)[C@@H]1CCC=C2CC[C@]3(C)[C@@H](CC[C@@H]4[C@@]5(C)CCCNC(C)(C)[C@@H]5CC[C@]43C)[C@H]21	-21.4% (active)
CC(C)(C)n1cc(-c2ccnc(NCCNS(=O)(=O)c3cccc4ccccc34)c2)c(-c2cccc(F)c2)n1	4.9% (active)
O=C1/C(=C/c2ccc(F)cc2)COc2ccc(O)c(O)c21	-0.716% (active)
O=C(Cn1c2c(c3ccccc31)CCCC2)Nc1ccc(-c2nc3ccccc3s2)cc1	94.7%
CCS/C(Nc1ccccc1)=C(\C#N)C(=O)N/N=C/c1ccc(Cl)cc1Cl	31.5%
CS(=O)(=O)C1=CN(CCO)C(=O)N2CCCN=C12	98.8%
CCCCCCC1(C)NCCO1 (stereo not given)	94%
